Consider one sequence from article PMC7862700, “An all-to-all approach to the identification of sequence-specific readers for epigenetic DNA modifications on cytosine”.

What all share (assay): DAPPL (digital affinity profiling via proximity ligation, sequencing); 10 mM Tris-HCl pH 7.5, 50 mM NaCl, 1 mM DTT, 4% glycerol, room temperature, 30 min; GST-TFs on glutathione beads, 16-mer random dsDNA library, 0.1% formaldehyde crosslink after washing; high values mean tight binding
One test has as its target T1, FEV (Homo sapiens, UniProt Q99581 1-238).
T1 sequence: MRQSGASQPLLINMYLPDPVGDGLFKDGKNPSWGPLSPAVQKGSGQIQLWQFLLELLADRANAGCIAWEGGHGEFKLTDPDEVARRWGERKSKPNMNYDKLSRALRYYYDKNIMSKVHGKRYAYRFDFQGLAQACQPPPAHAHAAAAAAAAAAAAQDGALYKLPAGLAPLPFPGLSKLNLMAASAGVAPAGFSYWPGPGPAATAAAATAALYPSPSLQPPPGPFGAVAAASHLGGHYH
The conditions noted are these: protein: recombinant; tags: N-terminal GST; dsDNA, one strand shown. In outline:
(§1)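 Binding signal is each hexamer's read frequency for a factor divided by its frequency in the tag-only sample. The factors were GST-fused human transcription factors from yeast, captured on glutathione beads, DNA-barcoded and pooled with that sample. Pools were incubated with 200 nmole of a random double-stranded 16-mer DNA library in Tris/NaCl/DTT/glycerol buffer at room temperature for 30 min, then washed, crosslinked with 0.1% formaldehyde, proximity-ligated with BsaI/T4 ligase (1 h, 37 °C), PCR-amplified and sequenced on an Illumina NextSeq500.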

The target of the next test is ETV5 (Homo sapiens, UniProt P41161 1-510). The conditions noted are these: protein: recombinant; tags: N-terminal GST; dsDNA, one strand shown. A digest of the protocol:
as §1

For another test, the target named is HSF1 (Homo sapiens, UniProt Q00613 1-529). The conditions noted are these: protein: recombinant; tags: N-terminal GST; chain copies: 3; dsDNA, one strand shown. In outline: as §1
Sequence of HSF1 (Q00613 whole entry): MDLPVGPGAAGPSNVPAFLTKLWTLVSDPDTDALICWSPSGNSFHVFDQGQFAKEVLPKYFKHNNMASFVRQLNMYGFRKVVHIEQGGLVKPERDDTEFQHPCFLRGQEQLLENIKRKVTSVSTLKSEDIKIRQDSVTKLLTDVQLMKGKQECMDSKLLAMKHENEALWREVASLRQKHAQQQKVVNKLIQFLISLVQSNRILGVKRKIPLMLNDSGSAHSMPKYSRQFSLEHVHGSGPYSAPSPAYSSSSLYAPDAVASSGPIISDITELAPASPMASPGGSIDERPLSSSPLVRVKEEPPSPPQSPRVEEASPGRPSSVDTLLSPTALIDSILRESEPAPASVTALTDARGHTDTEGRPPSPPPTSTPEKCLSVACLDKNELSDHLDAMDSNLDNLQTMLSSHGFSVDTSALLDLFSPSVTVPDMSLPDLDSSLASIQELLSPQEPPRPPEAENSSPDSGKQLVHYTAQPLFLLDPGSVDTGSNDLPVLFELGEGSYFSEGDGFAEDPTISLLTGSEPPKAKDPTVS
The target in another test is T2, SPIC (Homo sapiens, UniProt Q8N5J4 1-248).
T2 sequence: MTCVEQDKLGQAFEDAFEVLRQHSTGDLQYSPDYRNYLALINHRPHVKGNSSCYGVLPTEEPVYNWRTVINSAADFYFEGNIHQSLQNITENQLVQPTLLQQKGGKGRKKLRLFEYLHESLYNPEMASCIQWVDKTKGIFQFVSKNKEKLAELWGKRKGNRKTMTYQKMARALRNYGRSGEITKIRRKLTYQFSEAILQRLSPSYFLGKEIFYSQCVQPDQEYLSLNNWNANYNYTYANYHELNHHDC
The conditions noted are these: protein: recombinant; tags: N-terminal GST; dsDNA, one strand shown. In outline: as §1

The target of the next test is ELF4 (Homo sapiens, UniProt Q99607 1-663). The conditions noted are these: protein: recombinant; tags: N-terminal GST; dsDNA, one strand shown. A digest of the protocol: as §1
Sequence of ELF4 (Q99607 whole entry): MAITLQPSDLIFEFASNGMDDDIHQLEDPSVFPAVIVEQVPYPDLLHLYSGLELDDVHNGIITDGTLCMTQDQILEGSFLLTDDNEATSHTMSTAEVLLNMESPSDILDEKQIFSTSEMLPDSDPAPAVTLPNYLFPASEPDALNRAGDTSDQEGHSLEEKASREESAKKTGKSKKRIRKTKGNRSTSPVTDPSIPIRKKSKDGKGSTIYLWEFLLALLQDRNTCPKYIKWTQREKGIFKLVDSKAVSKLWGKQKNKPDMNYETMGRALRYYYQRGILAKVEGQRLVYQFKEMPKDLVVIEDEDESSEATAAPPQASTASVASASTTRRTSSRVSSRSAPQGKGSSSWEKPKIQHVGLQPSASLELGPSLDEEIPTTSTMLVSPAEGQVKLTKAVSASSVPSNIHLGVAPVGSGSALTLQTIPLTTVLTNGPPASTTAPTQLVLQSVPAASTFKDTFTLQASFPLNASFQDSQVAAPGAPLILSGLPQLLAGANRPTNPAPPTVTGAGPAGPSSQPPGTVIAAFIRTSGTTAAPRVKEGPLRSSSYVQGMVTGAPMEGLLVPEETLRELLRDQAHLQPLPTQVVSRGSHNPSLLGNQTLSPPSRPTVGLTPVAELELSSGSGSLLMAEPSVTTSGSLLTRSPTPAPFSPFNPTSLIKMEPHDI
The next test has as its target T3, ELK4 (Homo sapiens, UniProt P28324-2 1-405).
T3 sequence: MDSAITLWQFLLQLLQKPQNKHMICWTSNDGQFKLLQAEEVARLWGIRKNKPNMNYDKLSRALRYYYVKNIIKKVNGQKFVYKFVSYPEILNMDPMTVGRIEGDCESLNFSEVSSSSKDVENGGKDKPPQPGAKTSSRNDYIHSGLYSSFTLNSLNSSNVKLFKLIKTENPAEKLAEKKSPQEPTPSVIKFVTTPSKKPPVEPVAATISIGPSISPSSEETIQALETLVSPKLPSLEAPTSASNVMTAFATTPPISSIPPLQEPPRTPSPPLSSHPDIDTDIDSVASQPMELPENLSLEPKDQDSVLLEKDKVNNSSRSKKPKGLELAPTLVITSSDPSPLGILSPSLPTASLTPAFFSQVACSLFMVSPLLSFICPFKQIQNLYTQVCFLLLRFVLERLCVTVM
The conditions noted are these: protein: recombinant; tags: N-terminal GST; dsDNA, one strand shown. In outline:
as §1

In a further test the target is T4, ETV2 (Homo sapiens, UniProt O00321 1-342).
T4 sequence: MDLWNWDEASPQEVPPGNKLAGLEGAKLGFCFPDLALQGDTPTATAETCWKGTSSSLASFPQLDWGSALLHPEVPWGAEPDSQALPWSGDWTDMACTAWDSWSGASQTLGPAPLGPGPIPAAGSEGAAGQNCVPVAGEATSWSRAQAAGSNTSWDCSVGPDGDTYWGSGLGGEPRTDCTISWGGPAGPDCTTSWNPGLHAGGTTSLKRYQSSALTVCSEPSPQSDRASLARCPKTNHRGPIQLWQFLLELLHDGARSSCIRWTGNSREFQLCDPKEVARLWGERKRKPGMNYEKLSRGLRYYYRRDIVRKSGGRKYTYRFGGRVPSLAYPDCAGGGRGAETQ
The conditions noted are these: protein: recombinant; tags: N-terminal GST; dsDNA, one strand shown. In outline: as §1

Another test concerns the target T5, ELF3 (Homo sapiens, UniProt P78545 1-371).
T5 sequence: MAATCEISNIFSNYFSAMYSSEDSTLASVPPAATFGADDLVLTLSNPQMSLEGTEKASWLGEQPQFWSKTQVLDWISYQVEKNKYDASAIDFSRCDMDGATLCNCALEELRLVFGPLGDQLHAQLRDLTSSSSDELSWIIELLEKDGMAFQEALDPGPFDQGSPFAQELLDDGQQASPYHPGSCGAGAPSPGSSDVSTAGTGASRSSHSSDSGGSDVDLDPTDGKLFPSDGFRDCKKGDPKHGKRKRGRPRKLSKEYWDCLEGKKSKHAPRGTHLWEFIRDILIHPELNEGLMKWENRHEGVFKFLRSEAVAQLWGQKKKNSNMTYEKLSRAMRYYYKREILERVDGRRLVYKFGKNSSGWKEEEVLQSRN
The conditions noted are these: protein: recombinant; tags: N-terminal GST; dsDNA, one strand shown. In outline: as §1

The next test has as its target CRX (Homo sapiens, UniProt O43186 1-299). The conditions noted are these: protein: recombinant; tags: N-terminal GST; dsDNA, one strand shown. A digest of the protocol:
as §1

The target in the next test is ETV1 (Homo sapiens, UniProt P50549 1-477). The conditions noted are these: protein: recombinant; tags: N-terminal GST; dsDNA, one strand shown. A digest of the protocol:
as §1

A further test concerns the target T6, ERF (Homo sapiens, UniProt P50548 1-548).
T6 sequence: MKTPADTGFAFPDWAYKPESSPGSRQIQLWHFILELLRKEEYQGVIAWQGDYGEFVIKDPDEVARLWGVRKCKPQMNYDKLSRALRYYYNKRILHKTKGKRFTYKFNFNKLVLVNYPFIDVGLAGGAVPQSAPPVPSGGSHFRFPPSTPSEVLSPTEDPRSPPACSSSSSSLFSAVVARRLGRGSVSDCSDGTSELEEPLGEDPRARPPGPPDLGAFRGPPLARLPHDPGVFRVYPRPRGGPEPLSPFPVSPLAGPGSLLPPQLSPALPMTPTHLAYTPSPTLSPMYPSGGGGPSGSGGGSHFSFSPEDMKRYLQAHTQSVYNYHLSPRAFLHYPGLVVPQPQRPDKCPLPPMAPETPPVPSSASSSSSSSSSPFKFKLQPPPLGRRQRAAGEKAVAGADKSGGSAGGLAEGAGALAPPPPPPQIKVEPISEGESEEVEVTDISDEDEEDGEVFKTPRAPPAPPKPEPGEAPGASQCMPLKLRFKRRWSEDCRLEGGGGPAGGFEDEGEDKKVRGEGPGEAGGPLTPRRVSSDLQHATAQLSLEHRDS
The conditions noted are these: protein: recombinant; tags: N-terminal GST; dsDNA, one strand shown. In outline:
as §1

The target in a further test is T7, ETV3L (Homo sapiens, UniProt Q6ZN32 1-361).
T7 sequence: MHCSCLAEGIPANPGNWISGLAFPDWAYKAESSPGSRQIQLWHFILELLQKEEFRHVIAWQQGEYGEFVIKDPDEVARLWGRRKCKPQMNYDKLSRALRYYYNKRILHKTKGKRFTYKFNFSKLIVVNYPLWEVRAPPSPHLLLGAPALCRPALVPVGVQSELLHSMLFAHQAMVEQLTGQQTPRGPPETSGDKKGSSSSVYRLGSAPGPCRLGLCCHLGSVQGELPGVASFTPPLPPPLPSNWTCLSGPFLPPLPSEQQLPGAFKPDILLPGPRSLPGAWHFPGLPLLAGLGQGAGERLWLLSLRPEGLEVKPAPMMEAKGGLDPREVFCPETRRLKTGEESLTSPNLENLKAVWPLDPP
The conditions noted are these: protein: recombinant; tags: N-terminal GST; dsDNA, one strand shown. A digest of the protocol:
as §1

The target of the next test is T8, ETS2 (Homo sapiens, UniProt P15036 1-469).
T8 sequence: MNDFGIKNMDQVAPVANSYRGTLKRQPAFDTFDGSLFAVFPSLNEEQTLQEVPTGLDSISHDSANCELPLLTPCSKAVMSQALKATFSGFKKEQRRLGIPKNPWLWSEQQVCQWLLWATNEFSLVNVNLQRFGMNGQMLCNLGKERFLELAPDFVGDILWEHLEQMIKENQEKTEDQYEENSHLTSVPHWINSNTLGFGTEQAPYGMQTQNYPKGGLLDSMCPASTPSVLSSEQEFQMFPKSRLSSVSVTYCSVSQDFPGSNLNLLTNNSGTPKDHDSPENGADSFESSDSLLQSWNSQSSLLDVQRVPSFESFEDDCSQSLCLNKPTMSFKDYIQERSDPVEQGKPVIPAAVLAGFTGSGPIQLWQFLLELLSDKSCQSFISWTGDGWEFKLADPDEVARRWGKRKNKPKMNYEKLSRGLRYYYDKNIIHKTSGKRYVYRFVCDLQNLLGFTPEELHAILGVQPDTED
The conditions noted are these: protein: recombinant; tags: N-terminal GST; dsDNA, one strand shown. In outline: as §1

For the next test, the target named is T9, SPDEF (Homo sapiens, UniProt O95238 1-335).
T9 sequence: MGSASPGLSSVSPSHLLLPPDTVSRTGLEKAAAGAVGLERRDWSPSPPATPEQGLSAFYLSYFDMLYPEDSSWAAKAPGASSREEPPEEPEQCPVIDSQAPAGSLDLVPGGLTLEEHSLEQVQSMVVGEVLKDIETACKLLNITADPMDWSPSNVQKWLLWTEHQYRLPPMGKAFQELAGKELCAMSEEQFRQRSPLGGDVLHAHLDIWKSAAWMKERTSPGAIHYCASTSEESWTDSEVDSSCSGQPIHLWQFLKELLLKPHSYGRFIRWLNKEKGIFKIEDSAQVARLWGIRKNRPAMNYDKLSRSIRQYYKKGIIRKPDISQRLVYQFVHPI
The conditions noted are these: protein: recombinant; tags: N-terminal GST; dsDNA, one strand shown. A digest of the protocol:
as §1

A further test addresses T10, ETV7 (Homo sapiens, UniProt Q9Y603 1-341).
T10 sequence: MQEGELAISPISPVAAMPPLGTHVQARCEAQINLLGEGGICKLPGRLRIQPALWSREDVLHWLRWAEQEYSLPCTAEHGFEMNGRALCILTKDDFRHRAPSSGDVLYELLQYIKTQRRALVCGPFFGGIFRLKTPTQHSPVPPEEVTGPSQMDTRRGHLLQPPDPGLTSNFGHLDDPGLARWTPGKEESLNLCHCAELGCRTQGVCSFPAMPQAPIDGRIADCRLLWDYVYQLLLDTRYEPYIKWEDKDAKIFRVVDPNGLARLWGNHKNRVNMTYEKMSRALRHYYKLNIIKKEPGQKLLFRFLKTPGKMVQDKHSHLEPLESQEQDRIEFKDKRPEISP
The conditions noted are these: protein: recombinant; tags: N-terminal GST; dsDNA, one strand shown. A digest of the protocol:
as §1

Another test has as its target T11, ELF5 (Homo sapiens, UniProt Q9UKW6-2 1-255).
T11 sequence: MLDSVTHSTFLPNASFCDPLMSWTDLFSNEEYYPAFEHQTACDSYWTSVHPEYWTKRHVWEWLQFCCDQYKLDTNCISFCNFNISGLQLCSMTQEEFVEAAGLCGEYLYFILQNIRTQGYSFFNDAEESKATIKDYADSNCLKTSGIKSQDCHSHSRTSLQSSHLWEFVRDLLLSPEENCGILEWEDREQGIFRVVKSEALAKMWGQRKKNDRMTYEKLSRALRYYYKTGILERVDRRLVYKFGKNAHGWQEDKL
The conditions noted are these: protein: recombinant; tags: N-terminal GST; dsDNA, one strand shown. In outline:
as §1

In another test the target is T12, ETV3 (Homo sapiens, UniProt P41162-2 1-143).
T12 sequence: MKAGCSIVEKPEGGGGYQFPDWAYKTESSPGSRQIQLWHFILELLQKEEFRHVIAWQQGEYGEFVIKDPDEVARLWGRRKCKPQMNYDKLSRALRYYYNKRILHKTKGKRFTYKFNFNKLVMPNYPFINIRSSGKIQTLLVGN
The conditions noted are these: protein: recombinant; tags: N-terminal GST; dsDNA, one strand shown. A digest of the protocol: as §1

Another test deals with ETV6 (Homo sapiens, UniProt P41212 1-452). The conditions noted are these: protein: recombinant; tags: N-terminal GST; dsDNA, one strand shown. A digest of the protocol:
as §1

Sequence of ETV1 (P50549 whole entry): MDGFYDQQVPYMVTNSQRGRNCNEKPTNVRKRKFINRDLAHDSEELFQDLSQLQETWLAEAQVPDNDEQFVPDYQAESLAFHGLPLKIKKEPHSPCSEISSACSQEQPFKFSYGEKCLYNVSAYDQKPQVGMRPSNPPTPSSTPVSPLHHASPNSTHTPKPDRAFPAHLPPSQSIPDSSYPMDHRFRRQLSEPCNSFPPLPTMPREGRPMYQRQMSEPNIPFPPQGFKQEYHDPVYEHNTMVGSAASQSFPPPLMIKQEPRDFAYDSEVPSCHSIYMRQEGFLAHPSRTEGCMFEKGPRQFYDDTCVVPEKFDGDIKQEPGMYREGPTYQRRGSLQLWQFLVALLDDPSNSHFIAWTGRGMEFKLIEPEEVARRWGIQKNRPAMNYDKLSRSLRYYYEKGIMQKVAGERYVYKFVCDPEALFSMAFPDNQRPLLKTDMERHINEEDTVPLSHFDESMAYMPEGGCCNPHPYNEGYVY
Sequence of ETV6 (P41212 whole entry): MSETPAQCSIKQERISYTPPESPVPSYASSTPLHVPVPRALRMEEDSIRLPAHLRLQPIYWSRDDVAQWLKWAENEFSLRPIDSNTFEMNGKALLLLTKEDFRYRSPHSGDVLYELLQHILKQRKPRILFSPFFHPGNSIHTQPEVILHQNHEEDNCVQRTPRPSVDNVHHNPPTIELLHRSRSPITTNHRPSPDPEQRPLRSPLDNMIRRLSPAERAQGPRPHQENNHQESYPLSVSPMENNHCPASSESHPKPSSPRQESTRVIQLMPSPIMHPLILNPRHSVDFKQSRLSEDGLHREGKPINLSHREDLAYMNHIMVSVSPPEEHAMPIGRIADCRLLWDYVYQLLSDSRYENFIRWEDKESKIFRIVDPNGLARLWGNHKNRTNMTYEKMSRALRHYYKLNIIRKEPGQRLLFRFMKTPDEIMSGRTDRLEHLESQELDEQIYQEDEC
Sequence of CRX (O43186 whole entry): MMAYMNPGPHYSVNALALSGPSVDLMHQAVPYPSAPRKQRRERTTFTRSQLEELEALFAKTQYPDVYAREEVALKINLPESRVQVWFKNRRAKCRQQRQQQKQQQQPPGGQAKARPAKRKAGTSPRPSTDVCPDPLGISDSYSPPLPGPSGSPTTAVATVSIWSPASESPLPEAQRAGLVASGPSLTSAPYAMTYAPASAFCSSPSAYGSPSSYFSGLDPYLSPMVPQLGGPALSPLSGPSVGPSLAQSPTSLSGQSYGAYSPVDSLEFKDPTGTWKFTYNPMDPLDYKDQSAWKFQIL
Sequence of ETV5 (P41161 whole entry): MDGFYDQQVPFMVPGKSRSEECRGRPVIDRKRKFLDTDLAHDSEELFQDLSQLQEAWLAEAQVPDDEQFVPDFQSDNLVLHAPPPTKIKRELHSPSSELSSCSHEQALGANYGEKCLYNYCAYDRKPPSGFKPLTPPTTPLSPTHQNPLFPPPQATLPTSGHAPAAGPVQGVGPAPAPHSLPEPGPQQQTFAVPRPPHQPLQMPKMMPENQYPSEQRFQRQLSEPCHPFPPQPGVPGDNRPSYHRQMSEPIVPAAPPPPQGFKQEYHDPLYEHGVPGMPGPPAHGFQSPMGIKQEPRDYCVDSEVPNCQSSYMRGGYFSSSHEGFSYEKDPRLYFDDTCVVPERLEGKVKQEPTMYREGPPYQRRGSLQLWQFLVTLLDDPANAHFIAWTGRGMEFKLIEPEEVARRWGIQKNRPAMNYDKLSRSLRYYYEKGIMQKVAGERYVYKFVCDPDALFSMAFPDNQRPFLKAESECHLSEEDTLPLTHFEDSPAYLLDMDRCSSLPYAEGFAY

Take TTGATA: the binding signal with FEV is 1.13 fold enrichment (6-mer frequency, TF over GST control); with ETV5, 1.15 fold enrichment (6-mer frequency, TF over GST control); with HSF1, 1.19 fold enrichment (6-mer frequency, TF over GST control); with SPIC it was 1.36 fold enrichment (6-mer frequency, TF over GST control); with ELF4, 1.29 fold enrichment (6-mer frequency, TF over GST control); in the test with ELK4, 1.42 fold enrichment (6-mer frequency, TF over GST control). Moreover, the binding signal with ETV2 was 1.23 fold enrichment (6-mer frequency, TF over GST control); with ELF3, 1.03 fold enrichment (6-mer frequency, TF over GST control); in the test with CRX, 1.53 fold enrichment (6-mer frequency, TF over GST control); with ETV1 it was 1.25 fold enrichment (6-mer frequency, TF over GST control); in the test with ERF, 1.24 fold enrichment (6-mer frequency, TF over GST control); with ETV3L it was 1.27 fold enrichment (6-mer frequency, TF over GST control). Further, the binding signal with ETS2 was 1.15 fold enrichment (6-mer frequency, TF over GST control); with SPDEF it was 1.13 fold enrichment (6-mer frequency, TF over GST control); with ETV7, 1.23 fold enrichment (6-mer frequency, TF over GST control); with ELF5, 1.21 fold enrichment (6-mer frequency, TF over GST control); in the test with ETV3, 1.25 fold enrichment (6-mer frequency, TF over GST control); with ETV6, 1.14 fold enrichment (6-mer frequency, TF over GST control).
